For 108 compounds, INHIBITION results are on record in ChEMBL document CHEMBL4513216, “Probing the Open Global Health Chemical Diversity Library for Multistage-Active Starting Points for Next-Generation Antimalarials” (ACS Infect Dis, 2020).

Structures are written as SMILES. In all, about 68,000 compounds went through this assay and about 2,700 (4%) showed an effect of 50% or more. The full list was thinned out, with strong results kept by preference.

The test system of the assay is Plasmodium berghei. Kind of assay: Screen against P. berghei liver stage (PbLuc), transformed with Luciferase, at 2uM. Format: functional, HepG2. To be noted: tested at 2 uM.
For `CN(C)CC(=O)N1CCC2(CC(=O)N(c3cccc(C#N)c3)C2)C1` (stereo not drawn), the INHIBITION is listed as -3.08%. As for `Cc1nocc1C(=O)N1CCc2c(CN(C)C)nn(C)c2C1`, the INHIBITION is 51.81%. For the compound `Cc1ccc(CNC(=O)c2ccc(S(=O)(=O)N3C[C@H]4C[C@@H]3CN4)cc2)o1`, the INHIBITION is recorded as 44.86%. As for `CS(=O)(=O)N1CCCC12CCCN(C(=O)c1ccno1)C2` (stereo not drawn), the INHIBITION was 7.3%.

For the compound `COc1ccc(C(CC(=O)O)NC(=O)c2cc(C)on2)cc1` (stereo not drawn), the INHIBITION is reported as 73.09%. In the case of `OC1(CN2CCC(Oc3cccc(C(F)(F)F)c3)CC2)CCNC1` (stereo not drawn), the INHIBITION was determined as -16.56%.

Take `O=c1[nH]c2cn(-c3cccc(Cl)c3)c(=O)n2n1Cc1cccc(F)c1`: the INHIBITION was 42.62%. Take `COCC1CN(Cc2ccc(OC)cc2)Cc2nn(C)cc21` (stereo not drawn): the INHIBITION is listed as -62.13%. As for `Cc1csc(CCNC(=O)c2cc3c(nc2O)CCC(C)C3)n1` (stereo not drawn), the figure is -46.57%; as for `FC(F)(F)c1nc(NC2CCCC2)c2ccccc2n1`, 15.52%. To `CN(C)CCCNC(=O)c1ccnc(OCc2ccccc2)c1` belongs 52.85%; to `Cc1cccc(-c2ncc(CNC(C)Cc3ccncc3)cn2)c1` (stereo not drawn), 24.23%; to `Cc1ccc(NC(=O)Nc2cnc(N3CCN(C)CC3)nc2)cc1`, -4.34%. To `CN(C)c1nc2c(c(=O)[nH]1)CCN(C(=O)c1cccc3nccnc13)C2` belongs -16.93%; to `COCC1c2nnn(CC3CC3)c2CCN1C(=O)c1cnccn1` (stereo not drawn), 1.92%; to `O=C(C1CCC2(CCN(c3nncs3)CC2)CO1)N1CCCC1` (stereo not drawn), -38.48%.

As to `Cc1nn(C)c(N2CCOCC2)c1CNC1CCC(O)CC1` (stereo not drawn), the INHIBITION was -5.7%. To `O=C(NC1CCS(=O)(=O)c2ccccc21)c1cccs1` (stereo not drawn) belongs 79.83%. To `CN(CCc1cn[nH]c1)C(=O)C(c1ccc(F)cc1)N(C)C` (stereo not drawn) belongs 38.67%; to `Cc1cccc(CN2CCCC2c2cccc(CCC(=O)O)n2)c1` (stereo not drawn), -46.81%; to `CCCOc1ccccc1CN[C@@H]1CCC[C@H]1Cc1cc(C)no1`, 3.28%.

Consider `Cc1cnn(CC(=O)NCC2CCN(c3cc(Cl)ccc3C)C2)c1` (stereo not drawn), for which the INHIBITION was found to be 80.06%. To `CCC(C)NC(=O)c1cc(S(N)(=O)=O)c(Br)s1` (stereo not drawn) belongs -70.18%; to `CC(C)OCCC(=O)Nc1c(-c2ccc(F)cc2)ncn1C`, 6.47%. As for `CC1CCN(C(=O)[C@H]2C[C@@H]3CCN(CC4CCOCC4)C[C@@H]3O2)CC1`, the figure is -21.33%; as for `CCS(=O)(=O)N1Cc2[nH]nc(COCc3cccnc3)c2C1`, -2.81%; as for `c1nc(N2CCCC2Cn2cncn2)c2sccc2n1` (stereo not drawn), -48.41%. On to `COC(=O)c1cccc(C(=O)N(C)Cc2ccsc2)c1`, for which the INHIBITION is given as -21.49%. As for `CCCS(=O)(=O)N1C[C@@H]2C[C@H](C(=O)N3CCCC3)[C@H](C1)O2`, the figure is 22.71%. On to `CCc1nsc(N2CCCN(C(=O)COc3ccccc3)CC2)n1`, for which the INHIBITION is -26.86%.

Consider `O=C(C1CCCO1)N1CCC2(CC1)COCCN(Cc1cccnc1)C2` (stereo not drawn), for which the INHIBITION worked out at 55.49%.

In the case of `O=C(Nc1ccc2c(c1)OCO2)N1CCN(CCn2ccnc2)CC1`, the INHIBITION is 58.59%. Turning to `O=C1[C@H]2CN(CC3CCOCC3)C[C@H]2CN1Cc1cccc(F)c1`, the INHIBITION was 14.13%.

Turning to `Cc1cccc(-c2nc(C)nn2CC(=O)NC2CCCC2)c1`, the INHIBITION was 25.74%. Take `COC(=O)C(C)(C)NC(=O)C1CC(=O)N(CC(C)C)C1` (stereo not drawn): the INHIBITION came out at 49.16%.

Take `CCC1c2ccccc2CCN1C(=O)c1ccnc(C(=O)OC)c1` (stereo not drawn): the INHIBITION is reported as 20.34%. As to `Cc1cnc2c(S(=O)(=O)NCC3CC3)cccc2c1`, the INHIBITION is recorded as 51.94%.

Regarding `O=C(CN1CCc2cncnc2C1)NCCOc1ccccc1`, the INHIBITION amounted to 10.62%. As for `Cc1cc(C)cc(NC(=O)N(CCC#N)CCCN(C)C)c1`, the figure is 53.81%; as for `COc1ccc(CN2CC[C@@H]3[C@H]2CCC(=O)N3c2cnn(C)c2)cc1`, -41.29%. To `Cc1nccn1C1CCCN(C(=O)c2ccc3c(c2)nnn3C)C1` (stereo not drawn) belongs 1.61%; to `CCN(CCNC(=O)C1CCCN(C(C)=O)C1)c1ccccc1C` (stereo not drawn), 56.33%; to `CCC(=O)N1CCC2(CC1)CC(CC(N)=O)c1ccc(F)cc12` (stereo not drawn), -10.13%. Take `COc1cc(C(=O)N2CC(Oc3ccccc3Cl)C2)ccn1`: the INHIBITION is 14.88%. With `O=C1NC2(CCN(C(=O)c3ccccc3)CC2)CC1c1cccnc1` (stereo not drawn), the INHIBITION worked out at -51.9%. For `CSc1ccc(OC(C)C(=O)Nc2c(C)n[nH]c2C)cc1` (stereo not drawn), the INHIBITION was determined as 3.5%.

With `CC(=O)N1CCN(C(=O)CCc2cc(Br)cs2)CC1`, the INHIBITION is reported as 26.74%. As for `Cc1cc(CN2CCN(C(=O)CCCc3nc(C(C)C)no3)CC2)on1`, the figure is 26.06%; as for `Cc1cccc(CN(Cc2ccccn2)Cc2ncc(C(C)(C)C)o2)c1`, 43.44%. As for `O=C(Cc1ccc(S(=O)(=O)C(F)F)cc1)N1CCC1`, the figure is 17.61%; as for `CC(=O)N1CCC2(CC1)C(=O)N(CC1CC1)c1ccccc12`, 24.15%.

For `O=C(NCCn1ccnc1)N1CCN(Cc2cccnc2)CC1`, the INHIBITION is listed as 58.96%. As for `Cc1nc(CC(=O)N2CCc3nc(-c4cnccn4)nc(O)c3C2)cs1`, the figure is 34.9%; as for `O=C(c1cccc(=O)[nH]1)N(Cc1ccsc1)CC1CCCO1` (stereo not drawn), -2.31%. As for `COCCN1C[C@@H]2CN(S(=O)(=O)c3cccs3)C[C@@H]2C1=O`, the figure is -8.59%; as for `CC(=O)N1CCN(C(=O)c2snnc2C)[C@H]2CS(=O)(=O)C[C@H]21`, -3.73%.

On to `Cn1cc(C(=O)Nc2ccc(CC(=O)NC3CC3)cc2)nn1`, for which the INHIBITION turned out to be 52.85%.

Take `CC(C)(C)c1n[nH]cc1CNC1CCC(O)CC1` (stereo not drawn): the INHIBITION was found to be -57.67%. In the case of `CCCN1CCC(CC(=O)N2CCC(C(O)c3nccn3C)CC2)CC1` (stereo not drawn), the INHIBITION is recorded as 51.19%. As for `Cc1cc(C2CCC2)nc(N2CC(n3cccn3)C2)n1`, the figure is 52.6%; as for `COCc1csc(NC(=O)NCc2ccccn2)n1`, -4.91%; as for `CCN(CC)C1(Cc2cc(CC(C)C)on2)COC1`, 32.59%. `O=C(O)[C@@H]1CN(C(=O)c2ccc(O)cc2)C[C@H]1c1cccc(F)c1`: the INHIBITION is 38.65%. As for `CCCNC(=O)c1nn(CC)cc1Cl`, the figure is -40.28%; as for `CCn1c(C2CCN(C(=O)c3ccc4sc(C)nc4c3)CC2)n[nH]c1=O`, 26.49%.

Consider `CN(C)c1cc(C(=O)NCC2(c3cccc(F)c3)CCOCC2)ccn1`, for which the INHIBITION came out at 15.38%. As for `CCS(=O)(=O)N1CCOC(CCCc2ccccc2)C1` (stereo not drawn), the figure is 1.94%; as for `CS(=O)(=O)CCN1CC(c2ccccc2)(c2ccccc2)CCC1=O`, 19.12%. As for `CC(C)(C)c1coc([C@@H]2COCCN2Cc2ccccc2)n1`, the figure is 18.4%. To `CC(C)c1nc(C2CCCN2CC(=O)N2CCNC2=O)no1` (stereo not drawn) belongs 57.33%. `CCSCCNC(=O)Nc1cc(C(=O)N2CCOCC2)ccc1Cl`: the INHIBITION is reported as -0.24%.

Consider `O=C(NCCn1ccc(-c2ccncc2)n1)c1ccc2c(c1)OCO2`, for which the INHIBITION turned out to be 6.33%. Take `Cc1nc2cc(O)nn2c(C)c1CCC(=O)N(C)Cc1cscn1`: the INHIBITION was -1.73%.

Take `Cc1noc(C)c1-c1cnc(CC2CCN(C(=O)c3cc[nH]n3)C2)cn1` (stereo not drawn): the INHIBITION was -26.24%. With `CC(C(=O)N1CCn2cncc2C1)N1CCCC1` (stereo not drawn), the INHIBITION is 17.2%. To `CN1CCN(c2ccccc2CNC(=O)CSC(F)(F)F)CC1` belongs -14.36%; to `CC(C)OCCOCc1cccc(NC(=O)NCCn2ccnc2)c1`, 3.85%.

As to `CCN1C[C@H]2CCN(C(=O)NC)CC[C@H]2S1(=O)=O`, the INHIBITION was -11.73%. To `Cc1cc(C(N)=O)nc(C2(C)CCCN2Cc2cnn(C)c2C)n1` (stereo not drawn) belongs 40.31%.

As for `CCN1CC2(CCNCC2)COc2ccccc2S1(=O)=O`, the INHIBITION is given as 3%. To `Cc1ccc(C(=O)NCCNC(=O)c2cncnc2C)cc1F` belongs -9.98%; to `CC(C)Oc1cccc(C(O)CNC(=O)CCc2ccncc2)c1` (stereo not drawn), -32.28%; to `O=C(NCC1CC1)[C@H]1C[C@H]2OCC[C@H]2N(Cc2ccsc2)C1`, -12.09%. For the compound `CN1CCCC2(CC1)CCN(C(=O)CCc1ccccc1O)CC2`, the INHIBITION is listed as 48.21%. With `CCc1noc(C)c1C(=O)N1CCCN(Cc2csc(C)n2)CC1`, the INHIBITION is reported as 16.84%. On to `Cc1ccc(C(=O)NCC(O)c2cccc(F)c2)c(=O)[nH]1` (stereo not drawn), for which the INHIBITION is on record as -7.13%.

In the case of `CCCc1cc(=O)[nH]c(SCc2ccccn2)n1`, the INHIBITION amounted to 4.95%. Turning to `COc1cccc(CN(C)CCCn2cnc3c(N)ncnc32)c1`, the INHIBITION is reported as -51.87%.

Consider `COc1ccnc(N2CCN(C(=O)N3CCOCC3)CC2)n1`, for which the INHIBITION amounted to 58.05%.

As for `CCC[C@@H]1CN(Cc2cc3c(cc2OC)OCO3)C[C@H]1C(=O)O`, the INHIBITION is on record as -23.34%. Take `COc1cccc(C(=O)N(C)C(C)c2c(C)n[nH]c2C)c1OC` (stereo not drawn): the INHIBITION is listed as 50.63%. To `CC(C)NC(=O)CC1COC2(CCN(Cc3ccco3)CC2)C1` (stereo not drawn) belongs 43.58%.

Consider `Cc1ccccc1C(C(=O)N(C)Cc1cnn(C)c1)N(C)C` (stereo not drawn), for which the INHIBITION is given as -15.75%. To `CC(C)(C)c1nnc(CN2CCOC(Cn3cncn3)C2)o1` (stereo not drawn) belongs 62.13%; to `CN1CCN(CC[C@@H]2CC[C@H](O)[C@@H](C(=O)Nc3ccccc3)O2)CC1`, 29.85%. In the case of `CCC(C)N1CCC2(CC1)CN(c1cncnc1)C(=O)CO2` (stereo not drawn), the INHIBITION stood at 51.55%. As for `Cc1cc(-c2nccn2CCN2CCCCC2CO)oc1C` (stereo not drawn), the figure is 47.04%; as for `O=C(Cc1ccc(O)c(Cl)c1)N1CCN(CC2CC2)[C@@H]2CS(=O)(=O)C[C@@H]21`, -3.88%; as for `Cc1cnn(CC2CN(Cc3nccn3CC(F)(F)F)CCO2)c1` (stereo not drawn), 36.64%. To `CCc1csc(CNC2CCN(Cc3ccccc3)C2)n1` (stereo not drawn) belongs 50.59%.

Turning to `CN(CCc1ccccc1)Cc1c(C2CCNCC2)[nH]c2ncccc12`, the INHIBITION stood at 2.56%. To `COCCN1C(=O)[C@@H]2CC[C@H]1CN(Cc1nnc(C3CC3)o1)C2` belongs 29.18%; to `CCc1nc(CN(C)C2CCN(CCS(C)(=O)=O)C2)no1` (stereo not drawn), 50.72%; to `Cc1ccc(-c2cc(CN3CCCC(Cn4cncn4)C3)on2)cc1` (stereo not drawn), -23.18%. Turning to `COCCN(Cc1nc2c(cnn2C)c(=O)[nH]1)C(C)c1ccccc1` (stereo not drawn), the INHIBITION was 68.24%.

As for `c1c(CN2CCCCC2)nc2n1CCNC2`, the INHIBITION stood at 60%. To `Cc1ccc(C2c3c(n[nH]c3C)N=C3COC(=O)C32)cc1C` (stereo not drawn) belongs 28.23%. As for `Cc1cc(=O)c2cc(F)ccc2n1CC(=O)O`, the figure is -30.92%.
